This is part of a sample that, as a whole, favours compounds with a hit. Of some 83,000 tested, about 20% had one in any assay.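 Treatment: one concentration, 48 hours, 96-well format. Scoring: percent growth, with anything below 10 considered active.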 Active and inactive are the calls of the source.
What was measured:
Assay in all cases: NCI-60 one-dose screen, 48 h (100 = growth as untreated, 0 = no growth, -100 = all killed)
Conditions in all cases: 10 µM unless noted
SK-MEL-2 melanoma = system: SK-MEL-2 melanoma
SN12C renal = system: SN12C renal
UO-31 renal = system: UO-31 renal
TK-10 renal = system: TK-10 renal
ACHN renal = system: ACHN renal
CAKI-1 renal = system: CAKI-1 renal
A498 renal = system: A498 renal
MOLT-4 leukemia = system: MOLT-4 leukemia
RPMI-8226 leukemia = system: RPMI-8226 leukemia
OVCAR-8 ovarian = system: OVCAR-8 ovarian
OVCAR-5 ovarian = system: OVCAR-5 ovarian
OVCAR-4 ovarian = system: OVCAR-4 ovarian
SK-OV-3 ovarian = system: SK-OV-3 ovarian
IGROV1 ovarian = system: IGROV1 ovarian
OVCAR-3 ovarian = system: OVCAR-3 ovarian
HS 578T breast = system: HS 578T breast
NCI/ADR-RES ovarian = system: NCI/ADR-RES ovarian
CCRF-CEM leukemia = system: CCRF-CEM leukemia
SR leukemia = system: SR leukemia

Measured: growth

O=C(Nc1cccc(-n2cc(-c3ccncc3)c(-c3ccc(Cl)c(O)c3)n2)c1)c1ccccc1
inactive: SK-MEL-2 melanoma 67.9% | SN12C renal 79.3% | UO-31 renal 83.1% | TK-10 renal 109% | ACHN renal 53.2% | CAKI-1 renal 90.3% | A498 renal 72.3% | MOLT-4 leukemia 69.5% | RPMI-8226 leukemia 60.5% | OVCAR-8 ovarian 50.9% | OVCAR-5 ovarian 115% | OVCAR-4 ovarian 40.7% | SK-OV-3 ovarian 80.1% | IGROV1 ovarian 88% | OVCAR-3 ovarian 82.1% | HS 578T breast 48.4% | NCI/ADR-RES ovarian 62.7%

Nc1nnc(-c2ccc3ccccc3c2O)o1
inactive: SK-MEL-2 melanoma 97.9% | SN12C renal 95.9% | UO-31 renal 61.5% | TK-10 renal 128% | ACHN renal 91.7% | CAKI-1 renal 96.8% | A498 renal 103% | CCRF-CEM leukemia 88.7% | RPMI-8226 leukemia 90.8% | OVCAR-8 ovarian 97.6% | OVCAR-5 ovarian 102% | OVCAR-4 ovarian 81.2% | SK-OV-3 ovarian 105% | IGROV1 ovarian 86% | OVCAR-3 ovarian 99.2% | HS 578T breast 97.9% | NCI/ADR-RES ovarian 84.5%

COc1cc(Nc2nc(N[C@H]3CCCC[C@@H]3N)nc3cc[nH]c(=O)c23)cc(OC)c1
inactive: SK-MEL-2 melanoma 41.7% | SN12C renal 33.2% | UO-31 renal 47.7% | TK-10 renal 66.5% | ACHN renal 44.7% | CAKI-1 renal 51.4% | A498 renal 12.4% | RPMI-8226 leukemia 25% | OVCAR-8 ovarian 14.5% | OVCAR-5 ovarian 22.2% | SK-OV-3 ovarian 24.1% | OVCAR-3 ovarian 70.4% | HS 578T breast 53.6% | NCI/ADR-RES ovarian 100%
active: CCRF-CEM leukemia -2.71% | MOLT-4 leukemia 3.76% | IGROV1 ovarian 8.81%

COc1ccc(-c2cnnn2-c2nonc2-n2cccc2)cc1OC
inactive: SK-MEL-2 melanoma 38% | SN12C renal 68.5% | UO-31 renal 72.2% | TK-10 renal 69.6% | CAKI-1 renal 42.9% | A498 renal 56.3% | CCRF-CEM leukemia 54.7% | MOLT-4 leukemia 18.1% | RPMI-8226 leukemia 52.2% | OVCAR-8 ovarian 66.5% | OVCAR-4 ovarian 90.6% | SK-OV-3 ovarian 61.8% | IGROV1 ovarian 62.4% | HS 578T breast 82.5% | NCI/ADR-RES ovarian 18.3%
active: SR leukemia -4.66%

Cc1ccc(S(=O)(=O)Nc2c(Br)cc(Br)cc2C(N)=O)cc1
inactive: SK-MEL-2 melanoma 113% | SN12C renal 101% | UO-31 renal 91.9% | TK-10 renal 161% | ACHN renal 101% | CAKI-1 renal 103% | CCRF-CEM leukemia 95.1% | SR leukemia 111% | RPMI-8226 leukemia 95.2% | OVCAR-8 ovarian 105% | OVCAR-5 ovarian 99.1% | OVCAR-4 ovarian 114% | SK-OV-3 ovarian 106% | IGROV1 ovarian 104% | OVCAR-3 ovarian 112% | HS 578T breast 106% | NCI/ADR-RES ovarian 99.4%

COc1cc(-c2nn(-c3cccc(NC(=O)Nc4ccc(Cl)c(Cl)c4)c3)cc2-c2ccncc2)ccc1Cl
inactive: SN12C renal 10.6% | UO-31 renal 15.9% | TK-10 renal 10.9% | ACHN renal 11.5% | CAKI-1 renal 16.8% | OVCAR-5 ovarian 38% | OVCAR-4 ovarian 19.8% | SK-OV-3 ovarian 11.8% | IGROV1 ovarian 23.9%
active: SK-MEL-2 melanoma -44.2% | A498 renal -6.82% | CCRF-CEM leukemia -7.9% | RPMI-8226 leukemia -11.6% | OVCAR-8 ovarian -17.2% | OVCAR-3 ovarian -10% | HS 578T breast -6.95% | NCI/ADR-RES ovarian 0.321%

Fc1ccccc1-c1nc(-c2nc3cc(Cl)c(Cl)cc3[nH]2)c2ccccn12
active: OVCAR-4 ovarian 1.61%
inactive: SK-MEL-2 melanoma 81.5% | SN12C renal 70.7% | UO-31 renal 62.6% | TK-10 renal 76.5% | A498 renal 104% | CCRF-CEM leukemia 81.9% | MOLT-4 leukemia 67.1% | SR leukemia 20.7% | RPMI-8226 leukemia 74.7% | OVCAR-8 ovarian 68.4% | SK-OV-3 ovarian 83.7% | OVCAR-3 ovarian 70.5% | HS 578T breast 44% | NCI/ADR-RES ovarian 76%

O=C(/C=C/c1cc(-c2ccc3c(c2)OCO3)n[nH]1)c1ccc2c(c1)OCO2
inactive: SK-MEL-2 melanoma 96.6% | SN12C renal 88.9% | UO-31 renal 74.5% | TK-10 renal 106% | CAKI-1 renal 95.1% | A498 renal 93.3% | CCRF-CEM leukemia 72.9% | MOLT-4 leukemia 83.4% | SR leukemia 44.5% | RPMI-8226 leukemia 56.6% | OVCAR-8 ovarian 86.9% | OVCAR-4 ovarian 71.3% | SK-OV-3 ovarian 109% | OVCAR-3 ovarian 90.7% | HS 578T breast 95.2% | NCI/ADR-RES ovarian 102%

O=S(=O)(NCCNc1nccc(-c2c(-c3ccc(F)cc3)nc3sccn23)n1)c1ccc(F)cc1
inactive: SK-MEL-2 melanoma 76.3% | SN12C renal 73% | UO-31 renal 42.7% | TK-10 renal 114% | ACHN renal 52.5% | A498 renal 96.8% | CCRF-CEM leukemia 64.3% | MOLT-4 leukemia 73.9% | RPMI-8226 leukemia 74.7% | OVCAR-8 ovarian 68.2% | OVCAR-5 ovarian 102% | OVCAR-4 ovarian 81.4% | SK-OV-3 ovarian 92.7% | IGROV1 ovarian 61.8% | OVCAR-3 ovarian 90.1% | HS 578T breast 93.8% | NCI/ADR-RES ovarian 81.2%

CN1C=CN(Cc2ccc(-c3ccccn3)nc2)[CH-]1.CN1C=CN(Cc2ccc(-c3ccccn3)nc2)[CH-]1.[Au+3]
inactive: SK-MEL-2 melanoma 46.5% | SN12C renal 41.3% | UO-31 renal 83.5% | TK-10 renal 67.4% | ACHN renal 81.7% | CAKI-1 renal 67.6% | A498 renal 42.9% | MOLT-4 leukemia 11.3% | SR leukemia 16.8% | RPMI-8226 leukemia 18.1% | OVCAR-8 ovarian 13.3% | OVCAR-5 ovarian 50.3% | SK-OV-3 ovarian 75.4% | OVCAR-3 ovarian 32.3% | HS 578T breast 79.2% | NCI/ADR-RES ovarian 101%
active: OVCAR-4 ovarian 6.08% | IGROV1 ovarian 3.06%

Cn1c2ccc(Br)cc2c2c3c(c4c5ccccc5[nH]c4c21)C(=O)N(O)C3=O
active: SK-MEL-2 melanoma -74.4% | SN12C renal -71.9% | UO-31 renal -95.4% | TK-10 renal -72.2% | ACHN renal -66.3% | A498 renal -43.7% | CCRF-CEM leukemia -16% | MOLT-4 leukemia -28% | SR leukemia 0.179% | RPMI-8226 leukemia -29.5% | OVCAR-8 ovarian -27.2% | OVCAR-5 ovarian -6.8% | OVCAR-4 ovarian 3.5% | SK-OV-3 ovarian -84.2% | IGROV1 ovarian -79.4% | OVCAR-3 ovarian -86.2% | HS 578T breast 1.47%
inactive: NCI/ADR-RES ovarian 26.3%

CCC(=O)OC1=CN2C(=NC(c3ccc(N)cc3)=CC2c2cc(OC)c(OC)c(OC)c2)S1 (stereo not drawn)
active: CCRF-CEM leukemia 8.95%
inactive: SK-MEL-2 melanoma 64% | SN12C renal 53.5% | UO-31 renal 58.7% | TK-10 renal 79.2% | ACHN renal 60.5% | CAKI-1 renal 75.1% | A498 renal 81.9% | MOLT-4 leukemia 39.8% | RPMI-8226 leukemia 17.9% | OVCAR-8 ovarian 36.6% | OVCAR-5 ovarian 77.7% | OVCAR-4 ovarian 57.3% | SK-OV-3 ovarian 68.1% | IGROV1 ovarian 65.4% | OVCAR-3 ovarian 24.1% | HS 578T breast 49% | NCI/ADR-RES ovarian 66.9%

O=C(/C=C/c1c[nH]c2ccccc12)c1ccc(O)c(CN2CCN(c3ccc(F)cc3)CC2)c1
inactive: SK-MEL-2 melanoma 105% | SN12C renal 93.4% | UO-31 renal 59.4% | TK-10 renal 116% | ACHN renal 92.1% | CAKI-1 renal 95.4% | CCRF-CEM leukemia 93.2% | MOLT-4 leukemia 99.4% | RPMI-8226 leukemia 91% | OVCAR-8 ovarian 95.1% | OVCAR-5 ovarian 90.8% | OVCAR-4 ovarian 93.9% | SK-OV-3 ovarian 101% | IGROV1 ovarian 106% | OVCAR-3 ovarian 103% | HS 578T breast 108% | NCI/ADR-RES ovarian 103%

COc1cc(-c2nc(-c3nc4ccc(Cl)cc4[nH]3)cc3c2[nH]c2ccccc23)cc(OC)c1OC
inactive: SK-MEL-2 melanoma 62% | SN12C renal 66.1% | UO-31 renal 41.7% | TK-10 renal 93.6% | ACHN renal 66.4% | CAKI-1 renal 83.7% | A498 renal 78% | CCRF-CEM leukemia 46.5% | RPMI-8226 leukemia 45.2% | OVCAR-8 ovarian 48.4% | OVCAR-5 ovarian 93.3% | OVCAR-4 ovarian 59.9% | SK-OV-3 ovarian 103% | OVCAR-3 ovarian 82.8% | HS 578T breast 77.3% | NCI/ADR-RES ovarian 55.6%

COc1ccc(C2C=C(c3ccc(N)cc3)N=C3SC=CN32)cc1OC (stereo not drawn)
inactive: SK-MEL-2 melanoma 108% | SN12C renal 105% | UO-31 renal 82.2% | TK-10 renal 98.1% | ACHN renal 99.9% | CAKI-1 renal 101% | A498 renal 108% | CCRF-CEM leukemia 97.7% | RPMI-8226 leukemia 101% | OVCAR-8 ovarian 98.7% | OVCAR-5 ovarian 108% | OVCAR-4 ovarian 102% | SK-OV-3 ovarian 115% | IGROV1 ovarian 101% | OVCAR-3 ovarian 107% | HS 578T breast 127% | NCI/ADR-RES ovarian 106%

CC(C)(C)c1[nH]nc2c1C(c1cc3ccccc3[nH]c1=O)Nc1cc(C(=O)Nc3ccc(Cl)cc3)ccc1N2 (stereo not drawn)
inactive: SK-MEL-2 melanoma 77.9% | SN12C renal 71.1% | UO-31 renal 83.8% | TK-10 renal 105% | ACHN renal 84.2% | CAKI-1 renal 94.9% | A498 renal 66.3% | MOLT-4 leukemia 18.5% | SR leukemia 65.4% | RPMI-8226 leukemia 42.5% | OVCAR-8 ovarian 75.3% | OVCAR-5 ovarian 114% | OVCAR-4 ovarian 32.5% | SK-OV-3 ovarian 90.6% | IGROV1 ovarian 59.6% | OVCAR-3 ovarian 58.4% | HS 578T breast 52.6% | NCI/ADR-RES ovarian 95.3%

N#Cc1ccc(N2Cc3ccccc3OC3=C2C(=O)c2c(O)ccc(O)c2C3=O)cc1
inactive: A498 renal 93.4% | SK-OV-3 ovarian 63.8% | NCI/ADR-RES ovarian 19.7%
active: SK-MEL-2 melanoma -24% | SN12C renal -32.9% | UO-31 renal -80.5% | TK-10 renal -84.4% | ACHN renal -59.9% | CAKI-1 renal 2.96% | CCRF-CEM leukemia -8.98% | RPMI-8226 leukemia 5.99% | OVCAR-8 ovarian 3.86% | OVCAR-5 ovarian -1.88% | OVCAR-4 ovarian -43.4% | HS 578T breast -14.4%

O=C1/C(=C/c2ccc(Cl)cc2)CN(Cc2cn(CCNc3ccnc4cc(Cl)ccc34)nn2)C/C1=C\c1ccc(Cl)cc1
active: SK-MEL-2 melanoma -89% | SN12C renal -76.1% | UO-31 renal -97.1% | TK-10 renal -89% | ACHN renal -100% | CAKI-1 renal 6.59% | A498 renal -100% | CCRF-CEM leukemia -7.97% | MOLT-4 leukemia -20.7% | RPMI-8226 leukemia -22% | OVCAR-8 ovarian -59.5% | OVCAR-5 ovarian -94.9% | OVCAR-4 ovarian -4.44% | SK-OV-3 ovarian -95.5% | IGROV1 ovarian -75.7% | HS 578T breast -19.8% | NCI/ADR-RES ovarian -26.6%
